# Tests used:
# Format in all cases: functional
# [1] = test system: Plasmodium falciparum; assay: GSK_TCMDC: Inhibition of Plasmodium falciparum 3D7 in whole red blood cells, using parasite LDH activity as an index of growth. Test compounds present at 2uM
# [2] = test system: Plasmodium falciparum; assay: GSK_TCMDC: Inhibition of Plasmodium falciparum Dd2 in whole red blood cells, using parasite LDH activity as an index of growth. Test compounds present at 2uM
# [3] = test system: HepG2; assay: GSK_TCMDC: Percent inhibition of human HepG2 cell line. Test compounds present at 10uM.
SMILES,Inhibition [1] [%],Inhibition [2] [%],Inhibition [3] [%]
c1ccc(Oc2ccc(Nc3ccnc4cc(-c5ccc(CN6CCOCC6)o5)ccc34)cc2)nc1,92,73,5
CCOc1cc(NCCCNc2ncc([N+](=O)[O-])cc2C)nc2ccccc12,84,64,10
COC(=O)c1cccc(NC(=O)NC2CCN(c3ccnc(Nc4ccc(OC)cc4)n3)C2)c1 (stereo not given),99,65,1
CS(=O)(=O)c1ccc2nc(NC(=O)c3csnn3)sc2c1,90,95,3
O=C(C=Cc1ccc(Cl)c(Cl)c1)NCCCCCN1CCC(CCNS(=O)(=O)c2ccc(Br)cc2)CC1,91,0,58
O=C(NCc1cccc2ccccc12)C1CCCN(C(=O)c2ccc(O)c(-c3ccc(Cl)c(Cl)c3)c2)C1 (stereo not given),92,23,1
CC(C)Nc1cc(C(=O)N[C@@H](Cc2ccccc2)[C@H](O)CNC2CCOCC2)c(F)c(N2CCCCS2(=O)=O)c1.O=CO,98,98,2
O=C(Nc1ccc(OC2CCN(Cc3ccc(F)cc3)C2)c(Cl)c1)c1ccsc1.O=C(O)C(F)(F)F (stereo not given),98,95,26
COc1ccc(-c2cccc(CNC3CCN(CC4Cn5c(=O)ccc6ccc(F)c4c65)CC3)c2)cc1.O=C(O)C(F)(F)F (stereo not given),100,74,22
Cn1cnc2c(Nc3ccncc3)nc(-c3ccc4c(c3)OCO4)nc21.O=C(O)C(F)(F)F,96,2,19

# — ChEMBL document CHEMBL1157539, “Thousands of chemical starting points for antimalarial lead identification” (Nature, 2010)
